# Measured values as given in PubChem BioAssay (EPA / NIEHS).
# Several values for one entry are separate records, joined by “and”; a condition that tells them apart may be missing. Identical values can stand only once. Records with an inconclusive call do not appear. Activity calls are given as the source filed them. How the source made its calls: active means hit-call score of the fitted dose curve at least 0.9, where 1 is the maximum; inconclusive means response in the unintended direction; inactive means score below 0.9.
# Biological target: human Epidermal Growth Factor Receptor (EGFR), EGFR (gene 1956) (UniProt P00533)
# Sequence (P00533 whole entry, looked up): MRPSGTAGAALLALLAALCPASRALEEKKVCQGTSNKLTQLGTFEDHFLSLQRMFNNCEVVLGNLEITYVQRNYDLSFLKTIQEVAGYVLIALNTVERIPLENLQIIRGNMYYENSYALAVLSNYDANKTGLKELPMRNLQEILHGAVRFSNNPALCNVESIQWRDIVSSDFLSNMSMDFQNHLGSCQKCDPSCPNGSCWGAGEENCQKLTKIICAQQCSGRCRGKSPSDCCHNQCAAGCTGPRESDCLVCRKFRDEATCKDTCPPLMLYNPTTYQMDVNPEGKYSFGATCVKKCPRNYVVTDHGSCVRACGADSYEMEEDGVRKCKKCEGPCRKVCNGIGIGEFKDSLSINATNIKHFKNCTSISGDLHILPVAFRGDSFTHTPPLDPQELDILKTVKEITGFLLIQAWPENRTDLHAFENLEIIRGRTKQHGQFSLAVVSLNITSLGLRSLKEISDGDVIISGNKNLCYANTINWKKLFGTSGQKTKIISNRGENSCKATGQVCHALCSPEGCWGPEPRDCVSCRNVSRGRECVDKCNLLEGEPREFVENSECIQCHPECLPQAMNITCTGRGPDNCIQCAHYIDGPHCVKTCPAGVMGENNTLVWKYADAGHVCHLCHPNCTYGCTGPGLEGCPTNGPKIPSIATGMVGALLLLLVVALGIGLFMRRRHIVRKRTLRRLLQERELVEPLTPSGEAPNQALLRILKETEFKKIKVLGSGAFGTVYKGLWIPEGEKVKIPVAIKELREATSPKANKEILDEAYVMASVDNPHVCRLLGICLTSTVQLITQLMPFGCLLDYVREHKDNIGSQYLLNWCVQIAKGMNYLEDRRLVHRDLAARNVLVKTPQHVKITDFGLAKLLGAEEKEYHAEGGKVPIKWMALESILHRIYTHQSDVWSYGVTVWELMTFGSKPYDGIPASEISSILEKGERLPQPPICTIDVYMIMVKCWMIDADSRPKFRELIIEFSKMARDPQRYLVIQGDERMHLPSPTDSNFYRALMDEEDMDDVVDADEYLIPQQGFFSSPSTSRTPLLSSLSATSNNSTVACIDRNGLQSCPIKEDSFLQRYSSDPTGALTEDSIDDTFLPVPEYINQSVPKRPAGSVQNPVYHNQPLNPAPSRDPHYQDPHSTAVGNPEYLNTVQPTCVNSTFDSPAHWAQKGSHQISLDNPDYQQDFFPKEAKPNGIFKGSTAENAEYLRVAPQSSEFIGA
# Experiment: NVS_ENZ_hEGFR: NovaScreen (NVS) Enzymatic Assay for human Epidermal Growth Factor Receptor (EGFR) (AID 2283151)
# Procedure: NVS_ENZ_hEGFR is a biochemical, single-readout assay that uses extracted gene-proteins in a cell-free assay. Measurements were taken 1 hour after chemical dosing in a 384-well plate.NVS_ENZ_hEGFR is one of one assay component(s) measured or calculated from the NVS_ENZ_hEGFR assay. It is designed to make measurements of enzyme activity, a form of enzyme reporter, as detected with fluorescence intensity signals by Fluorescence and electrophoretic mobility shift technology.Data from the assay component NVS_ENZ_hEGFR was analyzed into 1 assay endpoint. This assay endpoint, NVS_ENZ_hEGFR, was analyzed in the positive analysis fitting direction relative to DMSO as the negative control and baseline of activity. Using a type of enzyme reporter, loss-of-signal activity can be used to understand changes in the enzymatic activity as they relate to the gene EGFR. Furthermore, this assay endpoint can be referred to as a primary readout, because this assay has produced multiple assay endpoints where this one serves a enzymatic activity function. To generalize the intended target to other relatable targets, this assay endpoint is annotated to the kinase intended target family, where the subfamily is receptor tyrosine kinase.
# Binding assays used specific radioligands (tritiated, iodinated) with non-radioactive competitive displacement ligands in agonist or antagonist protocols (as indicated) and various reference compounds and inhibitors to titrate specific binding to receptors and transporters. Most enzyme assays (CYPs, kinases, phosphatases, proteases, HDACs) used recombinant protein and specific substrates (fluorescence mostly, some colorimetric and radioactive) and inhibitors, followed by a biochemical separation of substrate and product. All assays for the biochemical HTS were initially run in duplicate at a single concentration (10 uM for CYP450 assays and 25 uM for all others). Assay-chemical combinations meeting a pre-defined threshold (e.g., 30% inhibition and other criteria defined below) were then run in singleton concentration-response format with maximum concentration of 20 uM for CYPs and 50 uM for all others. Each assay was run with positive and negative controls, and concurrent controls on every plate. The follow-up (secondary) screen tested active chemical-pairs in concentration series, as well as a few additional assays not tested in the primary screen, some selected negative inactives, and several cases re-run in the concentration series for confirmatory purposes.
SMILES,outcome,AC50
FC(F)(F)C(F)(F)C(F)(F)C(F)(F)C(F)(F)C(F)(F)CCI,inactive,
CCN(Cc1cccc(S(=O)(=O)O)c1)c1ccc(C(=C2C=CC(=[N+](CC)Cc3cccc(S(=O)(=O)O)c3)C=C2)c2ccccc2S(=O)(=O)[O-])cc1,,12.1 µM (active)
N#C[C@@H]1CC(F)(F)CN1C(=O)CNC1CC2CCC(C1)N2c1ncccn1 (stereo not given in full),inactive,
CC(C)CCCCCCc1ccc(O)cc1,inactive,
O=C(O)c1cccc(Oc2ccccc2)c1,inactive,
O=C(O)c1[nH]n(-c2ccc(S(=O)(=O)O)cc2)c(=O)c1N=Nc1ccc(S(=O)(=O)O)cc1,inactive,
Nc1ccc2c(c1)C(=O)c1ccccc1C2=O,inactive,
CN1C(=O)N(c2ccccc2Br)Cc2cnc(Nc3ccc4c(c3)OCC(CO)O4)nc21 (stereo not given),,0.00229 µM (active)
COc1c(Cl)ccc(Cl)c1C(=O)O,inactive,
CCCCCCC(CCCCCCCCCCC(=O)OCC(COC(C)=O)OC(C)=O)OC(C)=O (stereo not given),inactive,
CCc1c(C(=O)NN2CCCCC2)nn(-c2ccc(Cl)cc2Cl)c1-c1ccc(Br)cc1,inactive,
Cc1ccc2ncccc2c1,inactive,
CC(=O)Oc1ccccc1C(=O)O,inactive,
COc1cc(C(=O)NC2CCN(C)CC2)ccc1Nc1ncc2c(n1)N(C1CCCC1)CC(F)(F)C(=O)N2C,,12.2 µM (active)
CC(C)CCCCCCOC(=O)C1CCCCC1C(=O)OCCCCCCC(C)C (stereo not given),inactive,
NC=O,inactive,
O=C(Oc1ccccc1)c1cccc(C(=O)Oc2ccccc2)c1,inactive,
CCCC(CCC)C(=O)O,inactive,

SMILES,outcome,AC50
Cc1ccc(N)cc1O,inactive,
O=C(O)c1cc(N=Nc2ccc(S(=O)(=O)Nc3ccccn3)cc2)ccc1O,,3.95 µM (active)
CCCCCCCCCCCCc1ccccc1S(=O)(=O)O,,12.6 µM (active)
O=C(c1ccc(O)cc1O)c1ccc(O)cc1O,,25 µM (active)
CC/C(=C(/CC)c1ccc(O)cc1)c1ccc(O)cc1,inactive,
Cc1ncc([C@@H](CCCCCCc2ccc3c(n2)NCCC3)CC(=O)O)cn1,inactive,
O=C(OCCCCCOC(=O)c1ccccc1)c1ccccc1,inactive,
CCO[Si](CCCNC(N)=O)(OCC)OCC,inactive,
CCCCCCCC/C=C\CCCCCCCC(=O)OC[C@@H](O)[C@H]1OC[C@H](O)[C@H]1O,inactive,
O=C(O)Cc1cc(I)c(Oc2cc(I)c(O)c(I)c2)c(I)c1,inactive,
S=C(S)NCCNC(=S)S.[Mn+2].[S-]C([S-])=NCCN=C([S-])[S-].[Zn+2],,9.13 µM (active) and 9.55 µM (active) and 21.4 µM (active)
CN(C)C(=O)NC1(c2ccccc2)CCN(CCC[C@]2(c3ccc(Cl)c(Cl)c3)CCCN(C(=O)c3ccccc3)C2)CC1,inactive,
O=c1[nH]cnc2c1ncn2[C@H]1CC[C@@H](CO)O1,inactive,
NCCO,inactive,
O=C(O)Cc1cc(I)c(Oc2ccc(O)c(I)c2)c(I)c1,inactive,
CC(C)(c1ccc(O)cc1)c1ccc(O)cc1,inactive,
COC(=O)[C@H]1[C@H]2C[C@@H]3c4[nH]c5cc(OC)ccc5c4CCN3C[C@H]2C[C@@H](OC(=O)c2cc(OC)c(OC)c(OC)c2)[C@@H]1OC,inactive,
